PubChem BioAssay (Tox21)
Inconclusive results are not listed. Calls of active or inactive are those of the source. Unless noted, calls follow the shape of the dose curve; as a rule, active = well fitted curve in the direction sought with a large enough effect in the repeat runs; inconclusive = weak or mixed curves; inactive = no such curve, though single readings can be large; an effect the other way counts as inactive or inconclusive.

How the values were obtained:
[1] = qHTS assay to identify aromatase inhibitors - cell viability counter screen (AID 743084); details: MCF-7 aro ERE viability, CellTiter-Fluor, 24 h; series mostly up to 70.3 µM;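 also: cells stimulated with testosterone during compound exposure; nearly all actives have a fitted effect of over 55% in size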
[2] = molecular target: Aryl hydrocarbon receptor (Homo sapiens) (UniProt P35869); assay: qHTS assay to identify small molecule that activate the aryl hydrocarbon receptor (AhR) signaling pathway (AID 743085); details: HepG2 AhR-luc (HG2L7.5c1), luciferase, 24 h; series mostly up to 70.3 µM;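 also: HG2L7.5c1 human HepG2 liver cells with stably integrated DRE-driven firefly reporter; nearly all actives have a fitted effect of over 15% in size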
Method in brief: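 Stably transfected human liver carcinoma cells (HG2L7.5c1; 20 DRE-firefly luciferase) were incubated 5 h, dosed, and kept 24 h at 37C. Agonism was scored from increased luciferase luminescence.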

[3] = molecular target: Peroxisome proliferator-activated receptor gamma (Homo sapiens) (UniProt P37231); assay: qHTS assay to identify small molecule agonists of the peroxisome proliferator-activated receptor gamma (PPARg) signaling pathway (AID 743094; active = well fitted activation curve with a large enough effect in the signal ratio in the repeat runs, not every such curve was filed as active; the % refers to the signal ratio); details: HEK293H PPARg-UAS-bla, beta-lactamase FRET ratio, 17 h; series mostly up to 57 µM
Method in brief: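 Cell-based bla reporter, HEK293H background, PPARg-driven UAS. Pre-incubation 5 h, 37C, 5% CO2. Compound 17 h, 37C. Substrate 1 h RT; fluorescence.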

[4] = qHTS assay to identify small molecule antagonists of the peroxisome proliferator-activated receptor gamma (PPARg) signaling pathway - cell viability counter screen (AID 743194); details: PPARg-bla HEK293H viability, CellTiter-Glo luminescence, 17 h, co-treated with 50 nM rosiglitazone; series mostly up to 62.6 µM; also: nearly all actives have a fitted effect of over 55% in size
Method in brief: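 Cytotoxicity counter screen in PPARg-bla HEK293H cells, same wells as reporter assay. Compounds plus 50 nM rosiglitazone (final) for 17 h at 37 C, then viability read by CellTiter-Glo luminescence.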

[5] = qHTS assay for small molecule agonists of the antioxidant response element (ARE) signaling pathway (AID 743202; active = well fitted activation curve with a large enough effect in the signal ratio in the repeat runs, not every such curve was filed as active; the % refers to the signal ratio); details: HepG2 ARE-bla reporter, beta-lactamase FRET, 16 h; series mostly up to 73.3 µM
Method in brief: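 HepG2 ARE-bla reporter line, 2,000 cells/well; 5 h preincubation 37 C/5% CO2; compound (DMSO) 16 h 37 C; B/G FRET substrate 2 h RT; fluorescence intensity.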

[6] = qHTS assay for small molecule agonists of the antioxidant response element (ARE) signaling pathway - cell viability counter screen (AID 743203; calls by dose curve; also: nearly all actives have a fitted effect of over 55% in size); details: ARE-bla HepG2 viability, CellTiter-Glo luminescence, 16 h; series mostly up to 73.3 µM
Method in brief: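 Measured in the same wells as the beta-lactamase ARE reporter, this read-out is CellTiter-Glo luminescence from HepG2 ARE-bla cells given compounds for 16 hrs.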

[7] = qHTS assay for small molecule activators of the heat shock response signaling pathway - cell viability counter screen (AID 743209); details: HSE-bla HeLa viability, CellTiter-Glo luminescence, 5 h; series mostly up to 62.6 µM; also: nearly all actives have a fitted effect of over 50% in size
Method in brief: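 Same-well multiplex: after 2.5 h room-temperature incubation with LiveBLAzer B/G substrate and fluorescence reading, CellTiter-Glo reagent was added to HSE-bla HeLa cells that had received compound for 5 h at 37 C; luminescence read after 30 min.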

[8] = qHTS assay for small molecule activators of the heat shock response signaling pathway (AID 743210; active = well fitted activation curve with a large enough effect in the signal ratio in the repeat runs, with a control signal flat, not every such curve was filed as active; the % refers to the signal ratio;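 also: HeLa cells with beta-lactamase reporter driven by heat shock elements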); details: HeLa HSE-bla reporter, beta-lactamase ratio, 5 h; series mostly up to 62.6 µM
Method in brief: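 Beta-lactamase reporter read-out: FRET substrate fluorescence after 2.5 h at RT, following 5 h compound treatment at 37 C of HeLa cells carrying HSE-driven bla reporter; quantitative HTS format.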

[9] = molecular target: Peroxisome proliferator-activated receptor gamma (Homo sapiens) (UniProt P37231); assay: qHTS assay to identify small molecule antagonists of the peroxisome proliferator-activated receptor gamma (PPARg) signaling pathway (AID 743191; calls by dose curve; also: nearly all actives have a fitted effect of over 30% in size); details: HEK293H PPARg-UAS-bla, beta-lactamase ratio, antagonist, 17 h; series mostly up to 62.6 µM
Method in brief: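 GeneBLAzer PPARg UAS-bla HEK293H cells, 5 h post-plating, exposed to compounds 17 h at 37C. LiveBLAzer B/G FRET substrate added for 1 h at room temperature; beta-lactamase reporter read by fluorescence intensity.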

[10] = qHTS assay to identify small molecule that activate the aryl hydrocarbon receptor (AhR) signaling pathway - cell viability counter screen (AID 743086); details: HepG2-AhR-luc viability, CellTiter-Fluor, 24 h; series mostly up to 70.3 µM;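 also: HepG2 liver cells carrying the AhR DRE luciferase reporter; nearly all actives have a fitted effect of over 45% in size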
Method in brief: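 HepG2-AhR-luc (HG2L7.5c1) cells, 4000/well, treated 24 h at 37 C with compound; viability measured as CellTiter-Fluor fluorescence after 30 min in the same wells as the luciferase read.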

Measured: Potency

Peroxisome proliferator-activated receptor gamma (Homo sapiens), sequence (P37231 whole entry, looked up): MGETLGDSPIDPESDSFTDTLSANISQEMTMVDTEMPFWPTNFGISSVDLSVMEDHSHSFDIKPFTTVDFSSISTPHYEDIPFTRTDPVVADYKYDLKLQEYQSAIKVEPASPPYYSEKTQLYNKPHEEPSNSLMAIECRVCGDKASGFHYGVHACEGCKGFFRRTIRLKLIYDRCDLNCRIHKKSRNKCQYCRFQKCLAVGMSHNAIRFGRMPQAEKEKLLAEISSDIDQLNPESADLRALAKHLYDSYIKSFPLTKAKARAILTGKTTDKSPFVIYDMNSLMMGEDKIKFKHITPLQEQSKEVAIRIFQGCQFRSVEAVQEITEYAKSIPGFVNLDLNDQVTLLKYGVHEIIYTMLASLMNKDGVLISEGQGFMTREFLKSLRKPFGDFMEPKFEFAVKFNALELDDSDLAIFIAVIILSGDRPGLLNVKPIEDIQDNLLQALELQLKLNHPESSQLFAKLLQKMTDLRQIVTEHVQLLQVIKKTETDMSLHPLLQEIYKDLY
Aryl hydrocarbon receptor (Homo sapiens), sequence (P35869 whole entry, looked up): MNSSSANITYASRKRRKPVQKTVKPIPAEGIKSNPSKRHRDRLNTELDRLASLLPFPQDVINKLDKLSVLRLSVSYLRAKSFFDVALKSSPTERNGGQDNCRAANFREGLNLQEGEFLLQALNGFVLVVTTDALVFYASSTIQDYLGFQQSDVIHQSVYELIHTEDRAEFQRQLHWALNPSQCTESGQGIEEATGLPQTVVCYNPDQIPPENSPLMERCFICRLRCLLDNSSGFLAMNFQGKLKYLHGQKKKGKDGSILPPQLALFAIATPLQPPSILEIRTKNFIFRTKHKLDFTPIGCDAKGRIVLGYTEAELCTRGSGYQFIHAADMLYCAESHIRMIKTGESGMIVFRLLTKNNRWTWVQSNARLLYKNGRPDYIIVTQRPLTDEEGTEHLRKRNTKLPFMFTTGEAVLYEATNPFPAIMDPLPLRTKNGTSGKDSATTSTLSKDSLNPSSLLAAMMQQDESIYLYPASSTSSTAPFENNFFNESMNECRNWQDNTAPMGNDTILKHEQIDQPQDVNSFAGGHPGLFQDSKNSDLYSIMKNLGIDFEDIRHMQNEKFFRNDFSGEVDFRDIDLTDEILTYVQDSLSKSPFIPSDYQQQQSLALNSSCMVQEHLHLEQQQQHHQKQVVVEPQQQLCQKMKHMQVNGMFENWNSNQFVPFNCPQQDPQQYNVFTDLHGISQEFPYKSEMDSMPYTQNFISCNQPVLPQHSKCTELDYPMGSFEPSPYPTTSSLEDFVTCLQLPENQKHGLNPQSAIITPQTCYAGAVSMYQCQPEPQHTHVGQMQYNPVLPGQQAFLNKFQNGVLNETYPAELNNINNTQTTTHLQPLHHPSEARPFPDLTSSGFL

O=C1CCCCO1
not listed: [9] | [10]
inactive: all other assays above

OCC(O)CN1CCN(c2ccccc2)CC1 (configuration not stated)
not listed: [10]
inactive: all other assays above

COc1nc(N)nc2nc[nH]c12
not listed: [2] | [8]
inactive: all other assays above

Nc1nc(-c2ccccc2)c(Br)c(=O)[nH]1
not listed: [2]
inactive: all other assays above

CCCCSCCCC
not listed: [2]
inactive: all other assays above

CC(=O)CCc1ccc(OC(C)=O)cc1
not listed: [6] | [10]
inactive: all other assays above

CO/N=C(/C(=O)N[C@@H]1C(=O)N2C(C(=O)[O-])=C(C[n+]3ccn4ncccc43)CS[C@H]12)c1nsc(N)n1
not listed: [2]
inactive: all other assays above

Cc1c(Cl)cccc1Cl
not listed: [2]
inactive: all other assays above

CSc1cnccn1
not listed: [5] | [10]
inactive: all other assays above
